Not all results are given here.
aSyn UTR act: Activators via SNCA 5'UTR binding, MLPCN. alpha-synuclein 5'UTR reporter, activators screen. activity score, % (tested at 7.5 µM), hits read low. 300,000 tested, 7.1% active. AID 1814; in the data active = activity score below about -60%
A number is an active result; - = inactive.

SMILES	aSyn UTR act
O=C(CSc1nnc(-c2ccc(Cl)cc2)o1)N1CCOCC1	-153.6
Cc1ccc(/C=N/NC(=O)Cc2ccc(Cl)cc2)c(O)c1	-
Cc1cc(N/C=C/C(=O)c2ccccc2)ccc1Br	-78
CCCOc1ccc(/C=N/Nc2ccccn2)cc1OC	-177
Nc1nc(-c2cc(O)ccc2[N+](=O)[O-])cc(-c2ccccc2)c1[N+](=O)[O-]	-120
CC(C)c1cc2cc3ccc(=O)oc3cc2o1	-96
CN(C(=O)c1ccco1)c1nc(-c2ccc(F)cc2)cs1	-146
Cc1ccc(NC(=O)CCC(=O)c2cccs2)c(Br)c1	-79
Cn1cccc1/C=N/NC(=O)c1cc2ccccc2cc1O	-82.3
COc1ccc(NC(C)=O)cc1S(=O)(=O)Nc1ccccc1C(=O)NCCc1ccccc1	-128
O=C(Oc1c(CN2CCOCC2)cc(Cl)c2cccnc12)c1ccc(F)cc1	-
O=[N+]([O-])c1ccc(Cc2nnc(-c3ccccc3Cl)o2)cc1	-172
COc1ccc2nc(N3C(=O)C(O)=C(C(=O)c4ccco4)C3c3ccccc3OC)sc2c1 (stereo not drawn)	-114
O=C(CCSc1ccc(Cl)cc1)N1CCN(c2ncccn2)CC1	-103
c1ccc(-c2noc(C34CC5CC(CC(C5)C3)C4)n2)cc1	-69
CCN1/C(=C\C(=S)Nc2ccccc2)Sc2ccccc21	-144
Cc1ccc(NC(=O)c2ccccn2)c(Br)c1	-103.3
CCS(=O)(=O)c1ccc2oc(Nc3ccccc3C)nc2c1	-121.9
C=CCOc1nc(-c2ccccc2Cl)nc2ccccc12	-
COc1cccc2oc3cc(C#Cc4ccccn4)ccc3c(=O)c12	-194
CC(=O)Nc1cccc(/C(C)=N/NC(=O)c2ccc3c(c2)OCO3)c1	-77.7
COc1cc(C(=O)Nc2ccc3nc(N4CCN(C)CC4)cc(C)c3c2)cc(OC)c1OC	-103.0
CCOC(=O)c1ccc(-c2ccc(/C=N/NC(=O)c3cncc(Br)c3)o2)cc1	-164
CCOc1ccc(NC(=O)c2ccc(NC(=O)COC(=O)Cc3ccc(OC)cc3)cc2)cc1	-93
O=C(CCS(=O)(=O)c1ccccc1)Nc1cccc(-c2nc3ccccc3s2)c1	-135
SMILES	aSyn UTR act
COc1cc(C(F)(F)F)ccc1C(=O)NCCc1ccco1	-163
O=C(c1cc2c(s1)-c1ccccc1OC2)N1CCCC1	-104.6
C=CCn1c(C)nc2c(sc3nc4c(cc32)COC(C)(C)C4)c1=O	-130
O=C(Nc1ccc(CN2CCOCC2)cc1)c1cc2ccccc2o1	-71
COc1cc(O)c2c(=O)c(-c3ccc(O[C@@H]4O[C@H](CO)[C@@H](O)[C@H](O)[C@H]4O)cc3)coc2c1	-155.3
O=C(c1ccc2c3n(nc2c1)-c1ccc(Cl)cc1CO3)N1CCOCC1	-109
CN(C(=O)c1ccco1)c1nc(-c2ccccc2)cs1	-158
CCCCNc1c(-c2cccc(-c3cc(C(C)=O)cs3)c2)nc2ccc(C)cn12	-71
Cn1cc(CNC(=O)c2ccc3nc(Cc4ccccc4F)oc3c2)cn1	-84
O=c1cc(N2CCN(c3ccccc3Cl)CC2)[nH]c(=O)n1Cc1ccc(F)cc1	-72
CC1CCc2c(sc3nc(CSc4n[nH]c(N)n4)[nH]c(=O)c23)C1 (stereo not drawn)	-92.3
CCOc1ccc(NC(=O)Nc2ccccc2SC)cc1	-141.7
Cc1ccc(C(=O)Nc2cccc3cccnc23)cc1Br	-178
CCOc1ccc2nc(NC(=O)C3CCN(C(=O)c4ccco4)CC3)sc2c1	-99
Cc1cc(SCC(=O)c2ccccc2)n2ncc(-c3ccccc3)c2n1	-138
COc1ncccc1-c1nnn(-c2ccccc2)n1	-156
Cc1c(N=c2c(=O)c3ccccc3c2=O)c(=O)n(-c2ccccc2)n1C	-140
Oc1ccccc1CNc1ccc(Br)cn1	-300
O=C(Nc1cnccn1)Nc1ccc(Cl)cc1Cl	-62
CCOC(=O)c1sc2nc3n(c(=O)c2c1C)CCCCC3	-213.8
Cc1ccc(Nc2ncc3c(n2)CC(C)(C)CC3=O)cc1	-87.8
O=C(Cn1cnc2c(cnn2-c2ccc(F)cc2)c1=O)NCc1ccco1	-78
CS(=O)c1nc(-c2ccc(Br)cc2)cc(-c2ccccc2)c1C#N (stereo not drawn)	-
Oc1c(Br)cc(Br)cc1C=Nc1ccc2c(c1)OCO2	-65.9
Clc1c(-c2ccccc2)nc2ccccn12	-151.6
SMILES	aSyn UTR act
CC(C)(C)c1ccc(C(=O)Nc2cccc(-n3cnnn3)c2)cc1	-84.8
CC(=O)N/N=C(/C)c1ccc(NC(=O)c2csc(C)c2C)cc1	-113
CCC(=O)c1ccc(N2CCN(C(=O)c3cccs3)CC2)c(F)c1	-102.9
COc1ccc(C2Nc3ccccc3C(=O)N2c2ccc(C)cc2)cc1COc1ccccn1 (stereo not drawn)	-97
CCN(CC)CCN1C(=O)c2oc3ccccc3c(=O)c2C1c1ccc(F)cc1 (stereo not drawn)	-70
CCCNC(=O)c1ccc2c(=O)c(O)c(-c3cccc(Br)c3)[nH]c2c1	-
CN(C)c1ccc(/C=N/NC(=S)NCc2ccccc2)cc1	-85
Fc1cccc(/C=N/Nc2ncnc3nc[nH]c23)c1	-93
COc1ccc(Cl)cc1-c1nc(-c2ccc(NC(=O)c3cccs3)cc2)no1	-120
O=C(CC(Nc1ccc(Cl)cc1)C(=O)O)c1ccccc1 (stereo not drawn)	-69
Cc1ccc(C(=O)Nc2sc(C)c(-c3ccccc3)c2C(N)=O)cc1[N+](=O)[O-]	-81.1
O=C(c1cc2ccccc2oc1=O)N1CCN(c2ncccn2)CC1	-91.7
CCc1cc2c(Sc3nc4ccccc4s3)ncnc2s1	-
CN[C@H]1CCc2cc(OC)c(OC)c(OC)c2-c2ccc(OC)c(=O)cc21	-
COC(=O)c1cnc(SCC(=O)c2ccccc2)n1C	-93.9
C=CCn1c(C)cc(C(=O)COc2nncc3ccccc23)c1C	-122.6
Brc1ccc2nc(-c3c[nH]c4ccccc34)cn2c1	-164
Cc1cc(NC(=O)Nc2ccc(C)c(C)c2)no1	-123
C/C(=N\NC(=O)c1ccc(C)cc1)c1c(C)[nH]n(-c2ccccc2)c1=O	-
CC(C)CSc1nnc2c3ccccc3n(C)c2n1	-75
CCOC(=O)c1cnc(SCc2cccc(C)c2)nc1N	-89
O=C(COC(=O)c1c(F)cccc1Cl)NC1CCCC1	-78
CC(C)(C)c1cc(NCCCn2ccnc2)n2ncc(-c3ccccc3)c2n1	-149
Fc1ccc(-c2nnc(NC3=NCCCCC3)o2)cc1	-
O=c1c(O)c(-c2ccc(O)c(O)c2)oc2cc(O)cc(O)c12	-109
SMILES	aSyn UTR act
Cc1nc(N)sc1-c1csc(Nc2ccc(Cl)cn2)n1	-142
COc1ccc(OCC(=O)C2CC2)c(C#N)c1	-78
COc1ccc(-c2coc3cc(O)cc(O)c3c2=O)cc1	-115
CCC(c1nnnn1CCc1ccccc1)N(Cc1ccco1)Cc1cc2c(C)ccc(C)c2[nH]c1=O (stereo not drawn)	-
O=C(Nc1cccc(Cl)c1)N1CCN(Cc2ccccc2)CC1	-159
CCn1c2ccccc2c2cc(NC(=O)C(=O)N3CCOCC3)ccc21	-63.5
Cc1cccnc1N(C(=O)Nc1cccc(Cl)c1)C1=NCC(C)(C)S1	-65.6
O=c1oc(Nc2cccc(F)c2)nc2ccccc12	-64
Cc1cc(C(=O)N/N=C/c2ccc3c(c2)OCO3)c(C)o1	-105.0
Cc1ccc(/C=C/C(=O)N2CCc3ccccc32)o1	-204
O=C(Nc1nccs1)c1cc([N+](=O)[O-])ccc1Cl	-68
O=C(NC1CCC(O)CC1)c1ccc(-c2ccc(Cl)cc2)o1 (stereo not drawn)	-111.5
CCCC(=O)Nc1ccc(NC(=O)c2ccccc2Cl)nc1	-76.1
Cc1ccc(NC(=O)CNCc2cccs2)c(Br)c1	-119
O=C(Nc1ccc2c(c1)OCCO2)C1CC(c2ccccc2Cl)=NO1 (stereo not drawn)	-124

Source: PubChem BioAssay
